# Assay results as given in US20120264815, “REVERSIBLE PLATELET INHIBITION” (DUKE UNIVERSITY, published 2012).
# Target: von Willebrand factor (VWF) (Homo sapiens, UniProt P04275 P04275:764-2813)
# Assay: filter; binding decreased
# Conditions: tags: Haematologic Technologies Inc. (factor VIII free); label: 5'-32P; ssRNA; 2'-F pyrimidines
# Protocol: Dissociation constants (Kd) of each truncate were determined using double-filter nitrocellulose filter binding assays (Pergolizzi et al, Blood 108:862-869 (2006)). All binding studies were performed in binding buffer F (20 mM HEPES, pH 7.4, 150 mM NaCl, 2 mM CaCl₂, and 0.1% BSA) at 37° C. Human purified VWF (with factor VIII and factor VIII free) was purchased from Haematologic Technologies Inc. (Essex Junction, VT) and used in the double-filter nitrocellulose filter binding assay to determine the Kd of individual clones. Briefly, RNA was dephosphorylated using bacterial alkaline phosphatase (Gibco BRL, Gaithberg, Md.) and end-labeled at the 5′ end with T4 polynucleotide kinase (New England Biolabs, Beverly, Mass.) and [γ³²P] ATP (Amersham Pharmacia Biotech, Piscataway, N.J.). Direct binding was performed by incubating ³²P—RNA with VWF in physiological buffer+1 mg/ml BSA at 37° C. for 5 min. The fraction of the nucleic acid-protein complex which bound to the nitrocellulose membrane was quantified with a phosphoimager (Molecular Dynamics, Sunnyvale, Calif.).
row,Sequence,binding signal
1,GGGAGGACGAUGCGGUGGACGAACUGCCCUCAGCUACUUUCAUGUUGCUGACGCACAGACAGC,36 % Bmax
2,GGGAGGACGAACUGCCCUCAGCUACUUUCAUGUUGCUGACGCACAGACGACUCGCUG,58 % Bmax
3,GGGAGGACGAUGCGGUGGACGAACUGCCCUCAGCUACUUUCAUGUUGCUGACGCACAGACGACUCGCUGAGG,50 % Bmax
4,GGGAGGACGAUGCGGUGGACGAACUGCCCUCAGCUACUUUCAUGUUGCUGACGCACAGACGACUCGCUG,50 % Bmax
5,GGGAGGACGAUGCGGUGGACGAACUGCCCUCAGCUACUUUCAUGUUGCUGACGCACAGA,22 % Bmax
6,GGGAGGAACUGCCCUCAGCUACUUUCAUGUUGCUGACGCACAGACGACUCGCUG,45 % Bmax
7,GGGAGGACGAUGCGGUGGACGAACUGCCCUCAGCUACUUUCAUGUUGCUGACGCACAGACGACUCG,28 % Bmax
